This is an account of results in ChEMBL document CHEMBL3988442, “University of Dundee, Small-Polar-MMV Screening Library” (2021).

Each structure is given as a SMILES string. Hit rate of the full screen: of about 67,000 compounds, about 300 (0.45%) showed an effect of 50% or more. The list comes from a sample in which strong results are over-represented; it also holds similar structures and randomly drawn compounds.

The target of this assay is Polyketide synthase Pks13 (Mycobacterium tuberculosis (strain ATCC 25618 / H37Rv)) (UniProt I6X8D2). As to the kind of experiment: Mycobacterium tuberculosis Polyketide synthase 13 Thioesterase (PKS13). The class given is functional. More on the design: scale not given: in the data most compounds retested in dose-response had high values. The settings on record: 30 µM.
Chain of Polyketide synthase Pks13 (Mycobacterium tuberculosis (strain ATCC 25618 / H37Rv)) (I6X8D2 whole entry): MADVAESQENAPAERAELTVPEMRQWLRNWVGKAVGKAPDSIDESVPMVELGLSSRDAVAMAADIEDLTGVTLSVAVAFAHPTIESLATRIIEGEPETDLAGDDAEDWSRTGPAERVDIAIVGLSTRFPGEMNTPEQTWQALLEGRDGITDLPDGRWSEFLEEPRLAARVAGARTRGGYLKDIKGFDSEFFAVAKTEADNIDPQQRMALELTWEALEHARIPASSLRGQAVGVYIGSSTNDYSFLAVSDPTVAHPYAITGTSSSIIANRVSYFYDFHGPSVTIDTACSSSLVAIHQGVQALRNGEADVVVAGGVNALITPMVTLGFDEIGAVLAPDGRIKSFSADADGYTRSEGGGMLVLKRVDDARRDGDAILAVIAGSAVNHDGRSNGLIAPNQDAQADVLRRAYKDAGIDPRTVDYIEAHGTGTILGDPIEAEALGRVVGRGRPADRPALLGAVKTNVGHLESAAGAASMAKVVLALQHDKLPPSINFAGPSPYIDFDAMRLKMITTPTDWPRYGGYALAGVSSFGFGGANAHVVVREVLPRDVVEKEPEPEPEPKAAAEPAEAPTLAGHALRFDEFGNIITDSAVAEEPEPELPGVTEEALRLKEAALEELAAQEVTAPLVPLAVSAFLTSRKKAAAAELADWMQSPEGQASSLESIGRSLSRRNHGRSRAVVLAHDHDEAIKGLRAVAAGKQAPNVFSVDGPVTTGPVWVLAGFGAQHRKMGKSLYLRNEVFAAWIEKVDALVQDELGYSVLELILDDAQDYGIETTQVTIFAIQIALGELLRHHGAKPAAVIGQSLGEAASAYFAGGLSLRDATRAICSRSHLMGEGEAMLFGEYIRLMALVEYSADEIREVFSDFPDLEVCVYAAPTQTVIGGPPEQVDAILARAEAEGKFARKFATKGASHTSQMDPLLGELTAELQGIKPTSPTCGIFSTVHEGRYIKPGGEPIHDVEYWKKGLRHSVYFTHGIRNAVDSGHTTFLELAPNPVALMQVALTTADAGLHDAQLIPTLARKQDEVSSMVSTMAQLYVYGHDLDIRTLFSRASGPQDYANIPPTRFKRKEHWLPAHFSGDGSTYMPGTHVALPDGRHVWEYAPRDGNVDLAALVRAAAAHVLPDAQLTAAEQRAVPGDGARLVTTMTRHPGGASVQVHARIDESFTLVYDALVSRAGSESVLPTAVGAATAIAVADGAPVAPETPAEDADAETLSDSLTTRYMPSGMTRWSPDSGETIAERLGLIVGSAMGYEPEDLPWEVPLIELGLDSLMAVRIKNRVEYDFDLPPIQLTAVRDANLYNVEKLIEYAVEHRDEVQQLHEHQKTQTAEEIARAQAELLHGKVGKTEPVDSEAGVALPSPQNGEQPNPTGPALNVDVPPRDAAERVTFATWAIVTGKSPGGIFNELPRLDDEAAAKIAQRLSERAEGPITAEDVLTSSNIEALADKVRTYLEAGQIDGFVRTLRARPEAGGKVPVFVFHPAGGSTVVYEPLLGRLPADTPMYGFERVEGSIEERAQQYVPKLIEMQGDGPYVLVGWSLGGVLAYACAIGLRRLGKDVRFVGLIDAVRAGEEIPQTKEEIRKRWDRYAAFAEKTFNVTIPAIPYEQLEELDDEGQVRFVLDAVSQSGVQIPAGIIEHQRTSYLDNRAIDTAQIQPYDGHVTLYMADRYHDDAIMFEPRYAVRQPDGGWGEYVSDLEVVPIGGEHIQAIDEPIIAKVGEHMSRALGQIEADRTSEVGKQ
As for `FC(F)(F)c1cc(C2CCN(c3cnccn3)CC2)n2ccnc2n1`, the Percent Effect is 18.1%.
To `CCCNC(=O)c1cc2c(nc1O)CCC(C)C2` (centres undefined) belongs -24.6%; to `CCO[C@H]1CC[C@H]2[C@H]1OCCN2C(=O)c1nn(C)c2ccccc12`, -2.76%.
The result for `CC(C)c1ncc2c(n1)CN(CC1CCCCO1)CC2` (centres undefined) reads -18.6%; that for `O=C1CN([C@@H]2CC[C@@H](NS(=O)(=O)c3ccccc3F)[C@H]2O)CCN1`, -2.59%; that for `Cn1cnc2c1C(COCC1CCOCC1)CN(Cc1ccccn1)C2` (centres undefined), -19.7%.
To `CO[C@@H]1CCN(c2ncc(F)cn2)[C@@H]2CN(CC3CC3)C[C@@H]21` belongs -32.1%.
`CCS(=O)(=O)N1C[C@H]2CN(c3cnn(C)c3)C(=O)[C@H]2C1`: the Percent Effect was -4.27%.
The result for `COc1ncc(-c2cc(-c3ccn(C)c3)nc(N)c2C#N)cn1` reads 9.8%; that for `O=C(C[C@@H]1COC[C@H]2CN(C(=O)c3cccnc3)C[C@@H]12)N1CCOCC1`, -5.25%; that for `Cc1ccc(C)c(OC2CCN(C(=O)CNc3ccccc3Cl)CC2)c1`, 73.1%.
With `CC(C)CNC(=O)N1CC[C@@H]2CN(Cc3cccnc3)S(=O)(=O)[C@@H]2CC1`, the Percent Effect was -16.3%.
To `Cc1cccc(OC2CCN(c3ncc(C#N)cc3Cl)CC2)n1` belongs 26.2%; to `O=C1NC(c2ccccc2)=N[C@@]12CC[C@@H]1CN(Cc3nccs3)C[C@@H]12`, 23.9%.
To `Cc1ccnc(OC[C@]23COC[C@H]2CN(C(=O)c2ncccn2)C3)n1` belongs 64%; to `CN1C(=O)C[C@@H]2[C@@H]1CCN2S(=O)(=O)Cc1ccccc1`, -11.3%; to `O=C([C@H]1C[C@H]2OCC[C@H]2N(Cc2ccccn2)C1)N1CCCCO1`, -14.6%.
To `Cc1cc(CNC(=O)c2cnoc2C)c(C)o1` belongs 10.7%; to `CC(O)CN1CCC(CNCc2cccc(C(N)=O)c2)CC1` (centres undefined), 108%; to `O=C(COCC1CC[C@H]2[C@H](CCN2c2ncccn2)O1)N1CCCC1` (some centres undefined), 9.91%.
On to `Cn1cc(CN2CC[C@@H]3[C@@H]2CCN3C(=O)Cc2cccc(F)c2)cn1`, for which the Percent Effect was -2.13%.
The result for `Cc1cnn(CCNCC(=O)NCCOc2ccccc2)c1` reads -11.4%; that for `N#Cc1cccnc1N1CCCC(CO)(Cc2cccc(Cl)c2)C1` (centres undefined), 96.8%.
For the compound `O=C(c1cc(-c2ccco2)nc2c(Cl)cccc12)N1CCS(=O)(=O)CC1`, the Percent Effect is -5.09%.
The result for `N#Cc1cc2c(=O)n(CC(O)C(F)(F)F)ccc2[nH]c1=O` (centres undefined) reads -25.1%; that for `CCc1n[nH]c(C2CN(C(=O)c3nc(C)n4ccccc34)CCO2)n1` (centres undefined), 83%.
To `COc1cccc(N2CCN(C(=O)C(C)Oc3ccccc3)CC2=O)c1` (centres undefined) belongs -5.21%; to `COc1ccc(CN2CC[C@H]3CO[C@H](CNC(=O)N(C)C)[C@H]3C2)cc1`, -14.2%; to `CCNC(=O)CCC(=O)N1CCC(Oc2cc(C)ccc2C)CC1`, -5.09%.
To `CN1CCCC1c1ccnc(C(=O)N(C)C2CCCCC2)c1` (centres undefined) belongs 5.64%; to `Cc1cc(C)c2cc(CNC3CCCCC3)c3nn(C)c(=O)n3c2c1`, 10.2%; to `COc1cccc(CN2CCC3(COCc4cnc(N(C)C)nc43)C2)c1` (centres undefined), 111%.
For the compound `CN(C)[C@@H]1CN(C(=O)Cc2cccc(F)c2)[C@@H]2CCCO[C@H]12`, the Percent Effect was determined as -3.8%.
The result for `COCCNc1nc2c(c(NCC3CCOC3)n1)CCNCC2` (centres undefined) reads 89.6%.
For `Cc1cc(NCc2cccc(C#N)c2)ccc1Br`, the Percent Effect was determined as 58.5%.
The result for `Cn1cc(N2C(=O)CC[C@@H]3[C@H]2CCN3Cc2cccc(C#N)c2)cn1` reads -11.3%; that for `CN(Cc1cncnc1)[C@H]1CN(CC2CC2)[C@@H]2CCCO[C@@H]21`, -5.38%.
The result for `Cc1cnc(CNC(=O)[C@@]23CCO[C@@H]2CCN(c2ncccn2)C3)cn1` reads -4.01%.
The result for `CS(=O)(=O)c1ccc(-c2cc(C3CC3)c(C#N)c(N)n2)cc1` reads 62.7%.
For `CCN1CCN(S(=O)(=O)N2CCCC2)[C@H]2CS(=O)(=O)C[C@H]21`, the Percent Effect was -23.5%.
The result for `O=C(NCCCO)C1(N2CCCCC2)Cc2ccccc2C1` reads -29.6%; that for `O=C(c1ccccc1)N1C[C@@H]2CC[C@H](C1)N(S(=O)(=O)c1cccnc1)C2`, -34.5%.
Consider `O=C(c1ccc(F)cc1)N1C[C@@H]2CN(c3ncccn3)C[C@@H]2C1`, for which the Percent Effect is -16.8%.
For the compound `CNC(=O)CN1CCO[C@H]2CN(CC3CCOC3)C[C@H]21` (some centres undefined), the Percent Effect was -18.9%.
The result for `O=C(Cc1ccsc1)N1C[C@@H]2OCCN(CC3CCCO3)[C@@H]2C1` (some centres undefined) reads -0.843%; that for `CC(=O)N1CCC(c2cc(C(F)(F)F)n3ccnc3n2)CC1`, 41.8%.
The result for `c1cnc(N2CCC3(CCCN(CC4CCCCC4)C3)C2)cn1` (centres undefined) reads 66.6%; that for `Cc1oc(C(C)C)cc1C(=O)N1C[C@H]2CC[C@@H]1CN(C(=O)N(C)C)C2`, -5.27%.
To `Cc1cnc(N2CCC3(CCN(CC4CC4)C3=O)CC2)nc1` belongs 71.3%; to `CNC(=O)c1cc2c(nc1NCC(C)C)CCN(S(=O)(=O)C1CC1)CC2`, -13.9%.
Take `N#Cc1ccc(C(=O)O)nc1/C=C/c1cccc(F)c1`: the Percent Effect is -26.4%.
To `O=C(c1ccco1)N1CCC(n2nc(-c3ccco3)ccc2=O)CC1` belongs 10.8%; to `Cc1noc([C@]23COC[C@H]2CN(S(=O)(=O)N(C)C)C3)n1`, -30.1%; to `CNC(=O)COc1ccc(CNc2cncc(-n3cccn3)n2)cc1`, 70.7%.
To `CN(C)C(=O)N1CCN(CCCc2ccccc2)[C@H]2CS(=O)(=O)C[C@H]21` belongs -15%; to `COCC(=O)N1CC[C@H]2C[C@H](c3nnc(C4CC4)o3)O[C@@H]2C1`, -6.34%; to `O=C(NC1CCC1)[C@H]1C[C@@H]2CN(S(=O)(=O)c3ccccc3)C[C@H]1O2`, -31.3%.
As to `Fc1ccccc1Cc1noc(CN2CC[C@@H]3CCCC[C@H]3C2)n1`, the Percent Effect was -29.1%.
To `O=C1O[C@@H]2CN(c3ccccn3)C[C@@H]2N1CCCc1ccc(F)cc1` belongs -15.8%; to `Cc1nc(CO[C@H]2CN(Cc3ccccn3)[C@@H]3CCCO[C@H]23)cs1`, 1.71%; to `COc1ccc(C2(C(=O)N3CC[C@@]4(O)CCNC[C@H]4C3)CCCC2)cc1`, -3.94%.
The result for `COCCN1C[C@H]2CN(Cc3cccc(OC(F)(F)F)c3)CCN2C1=O` reads -30.8%; that for `Cn1ncc2c1CN(Cc1cccnc1)CC2COCC1CC1` (centres undefined), 60.5%.
The result for `COc1ccc2nc(C3CC3)cc(C(=O)NCc3ncnn3C)c2c1` reads -6.17%; that for `Nc1cc(C(=O)NCC2CCN(Cc3cccc(O)c3)C2)ccn1` (centres undefined), -14.3%; that for `CCNc1nc(-c2cccnc2)c(-c2ccnc(NS(C)(=O)=O)n2)s1`, 17.5%.
As for `CCNC(=O)c1nnc2ccc(N3CCOCC3)cc2n1`, the Percent Effect turned out to be 48.2%.
The result for `O=C(NCCc1ccccc1)N1C[C@H]2C[C@H](C(=O)N3CCCC3)[C@@H](C1)O2` reads -28.3%; that for `O=C(Cc1ccccn1)N1CCC2(CC1)[C@H](O)C[C@@H]2O`, 7.55%; that for `Cn1ncc2c1CN(Cc1ccc(F)cc1)CC2COCC1CC1` (centres undefined), -20.5%.
The result for `COC(=O)CNC(=O)Cn1ccc2cccc(OC)c21` reads -29.2%.
For the compound `O=C(O)C1c2nc[nH]c2CCN1Cc1ccc(-c2ccccc2)s1` (centres undefined), the Percent Effect is -9.34%.
To `CNC(=O)[C@H]1C[C@@H]2CN(Cc3ccc(C)cc3)C[C@H]1O2` belongs -2.73%; to `CC1=CC[C@@H]2CN(C(=O)c3ccc(-c4cc[nH]n4)cc3)C[C@@H]2C1`, -21.5%; to `Cc1ccc(-c2ncc(C(=O)NCCNc3ncccn3)s2)c(C)c1`, 70.6%.
To `CC(C)C(=O)N1CCC(n2nc(-c3ccco3)ccc2=O)CC1` belongs 0.602%; to `O=C(CSc1ccccn1)N1CCN(CCO)[C@@H]2CS(=O)(=O)C[C@@H]21`, 0.423%.
The result for `CC(NC(=O)N1CCC(CC(N)=O)CC1)c1csc2ccccc12` (centres undefined) reads -11.9%; that for `Cc1csc2ncc(-c3ccnc(N4CCCN(C)CC4)n3)c(=O)n12`, 37.9%; that for `CC(C)CN1CCN(Cc2nc3c(s2)CCCC3)[C@H]2CS(=O)(=O)C[C@H]21`, 3.91%.
As to `CCn1cc(-c2cc(C(F)F)n3nc(CCC(=O)O)nc3n2)cn1`, the Percent Effect was 32.3%.
Turning to `Cc1cc(C(=O)N2C[C@@H]3COC[C@]3(c3nnc(C4CC4)o3)C2)on1`, the Percent Effect is -7.03%.
Turning to `Cc1cccc(OCc2ccc(C(=O)N3N=CCC3(O)C(F)(F)F)o2)c1` (centres undefined), the Percent Effect was 45.3%.
Take `COCCCN1CCN([C@@H]2c3ccccc3C3(CCNCC3)[C@H]2O)CC1`: the Percent Effect came out at -9.22%.
To `COc1cccc(CN2CCC3(CCN(c4ncc(C)cn4)CC3)C2)c1` belongs 66.7%; to `Cc1ccc(Cl)cc1NC(=O)C1CC(=O)N(Cc2ccccn2)C1` (centres undefined), -5.88%.
In the case of `O=C([C@@H]1COC[C@H]2CN(C3CCOCC3)C[C@H]21)N1CCCCO1`, the Percent Effect was 3.42%.
The result for `CCc1n[nH]c(SCC(=O)N2C[C@@H]3CC[C@H](C2)N(CC=C(C)C)C3)n1` reads 4.76%; that for `C[C@H](NC(=O)c1cccc(CCC(C)(C)O)c1)C(N)=O`, 54%.
The result for `O=C(CC1CC1)NC[C@]12COC[C@H]1CN(c1ncc(F)cn1)C2` reads 8.61%; that for `O=C(O)C1c2nc[nH]c2CCN1Cc1cc(-c2ccccc2)no1` (centres undefined), -11.2%; that for `COc1ccc(C(=O)NC2CCN(c3ncccn3)CC2)cc1F`, -18.2%.
The result for `CCN(Cc1ccccc1)C(=O)c1cc(C2CCCN2C)ccn1` (centres undefined) reads -15.7%; that for `CCOCC1CN(C(=O)c2cccs2)Cc2cnn(CC3CC3)c21` (centres undefined), 80.6%.
Consider `CC(C)COC1CC2(CCN(C(=O)Cc3ccccn3)CC2)C1`, for which the Percent Effect was 0.268%.
To `COCCN1C(=O)[C@]2(CC[C@@H]3CN(Cc4ccccc4F)C[C@@H]32)N=C1C` belongs -17.4%.
With `CO[C@@H]1CCN(S(=O)(=O)N(C)C)[C@@H]2CN(Cc3ccncc3)C[C@@H]21`, the Percent Effect was -11%.
To `COc1ccccc1N1CCC(CNCc2cccc(OC)c2OC)C1` (centres undefined) belongs -8.68%.
To `c1ccc2c(c1)CN(c1ncnc3c1CCNC3)CCO2` belongs -34%; to `Cn1ccc(C(=O)NCc2cccc(CN3CCCC3)c2)cc1=O`, 56.3%.
To `COc1ccc(CNC[C@@]2(COc3cccnc3)C[C@@H](O)[C@@H](O)C2)cc1` belongs 0.869%; to `COC(=O)CNC(=O)c1scnc1C`, -29.3%; to `CNC(=O)N1CCc2cc(C(=O)N(C)C)c(NCC3CC3)nc2CC1`, 4.02%.
With `O=C(O)CSc1nccc(-c2ccc3c(c2)OCO3)n1`, the Percent Effect stood at 51.8%.
To `O=S1(=O)C[C@@H]2[C@H](C1)N(Cc1cc(Cl)cc(Cl)c1)CCN2CC1CC1` belongs -18.6%; to `CC(CNS(=O)(=O)CCCC#N)c1ccsc1` (centres undefined), -31.9%; to `CCS(=O)(=O)N1CCC(CSc2ccccc2)C1` (centres undefined), 9.93%.
To `CCC[C@H]1CN(S(C)(=O)=O)C[C@@H]1NC(=O)Cc1ccc(OC)cc1` belongs -10.8%; to `COc1ccccc1N1CCC(CNS(=O)(=O)c2cccs2)C1` (centres undefined), 80.9%.
